According to PubChem BioAssay (EPA / NIEHS):
“And” between values parts separate entries of the source, which are not always exact repeats. Identical values can stand only once. Where a structure was tested more than once in an assay, its records may differ in their call. The source made the active and inactive calls. Rule for the calls: active = hit-call score of the fitted dose curve at least 0.9, where 1 is the maximum; inactive = score below 0.9.

assay: APR_HepG2_MicrotubuleCSK_24hr: Apredica 24-hour HepG2 Assay for Microtubule CSK Stabilty (AID 2282909); details: HepG2 microtubule cytoskeleton imaging, actives raise or lower the signal
Protocol: APR_HepG2_24hr is a cell-based, multiplexed-readout assay that uses HepG2, a human liver cell line, with measurements taken at 24 hours after chemical dosing in a 384-well plate.APR_HepG2_MicrotubuleCSK_24hr is one of 10 assay component(s) measured or calculated from the APR_HepG2_24hr assay. It is designed to make measurements of protein conformation, a form of conformation reporter, as detected with fluorescence intensity signals by HCS Fluorescent Imaging technology.Data from the assay component APR_HepG2_MicrotubuleCSK_24hr was analyzed into 1 assay endpoint. This assay endpoint, APR_HepG2_MicrotubuleCSK_24hr, was analyzed with bidirectional fitting relative to DMSO as the negative control and baseline of activity. Using a type of conformation reporter, measures of protein for gain or loss-of-signal activity can be used to understand the signaling at the cellular-level. Furthermore, this assay endpoint can be referred to as a primary readout, because this assay has produced multiple assay endpoints where this one serves a signaling function. To generalize the intended target to other relatable targets, this assay endpoint is annotated to the cell morphology intended target family, where the subfamily is cell conformation.
Cells were treated with dimethyl sulfoxide (DMSO) as a solvent control at a final concentration of 0.5% v/v or with compounds in DMSO with a resulting final DMSO concentration of 0.5% v/v. Compound treatment was done at concentrations of 0.39, 0.78, 1.56, 3.12, 6.24, 12.5, 25, 50, 100, and 200 uM in duplicate on each plate. Cells were treated with compounds for 1, 24, or 72 hr. Carbonyl […] m-chloro-phenylhydrazone (CCCP) and taxol were used as positive controls for mitochondrial function and cytoskeletal stability, respectively; DMSO served as the negative control for this experiment. Cells were fixed by the direct addition of 50 uL formaldehyde in Hank's Balanced Salt Solution (HBSS) to a final concentration of 3.7%. After incubation in the fixation medium for 30 min at room temperature (293-298 K), cells were rinsed twice with HBSS and treated with cell permeabilization buffer (16 uL of 0.5% Triton X-100) for 10 min at room temperature (293-298 K) before labeling. For mitochondrial membrane potential and mitochondrial measurements, pre-fixed cells were incubated with 50 uL of MitoTracker Red CMXRos (Invitrogen) at a concentration of 250 nM for 30 min before fixation. In the remaining cases, post-fixed cells were labeled by incubation with a multiplexed mixture of primary antibodies in HBSS for 60 min at room temperature (293-298 K) to detect immunoreactivity of c-Jun (1:500), phospho-histone H3 (1:100), phospho-histone H2A.x (1:200), p53 (1:400), alpha-tubulin (1:200) and Hoechst 33342 (2 ug/mL). Cells were labeled for multiplexed imaging on two separate plates: a) Hoechst 33342, MitoTracker Red, phospho-histone H3, and alpha-tubulin, and b) Hoechst 33342, phospho-histone H2A.x, and c-Jun. A final rinse with HBSS (50 uL) was performed before analysis. The primary and secondary antibodies for the proteins were phospho-histone H3 (rabbit anti-phospho-histone H3 and FITC-donkey anti-rabbit IgG), phospho-histone H2A.x (mouse anti-phospho-histone H2A.x and FITC-donkey anti-mouse IgG), c-Jun (rabbit anti-phospho-c-Jun and Cy3-donkey anti-rabbit IgG), p53 (sheep anti-p53 and Cy5-donkey anti-sheep IgG), alpha-tubulin (mouse anti-alpha-tubulin and Cy5-donkey anti-mouse IgG). These antibodies are available as the CellCiphr HepG2 assay kit (Millipore).Digital images of each well were captured using a Cellomics ArrayScan VTI (Thermo Scientific Cellomics) (0.8 NA objective, 0.63x optical coupler, and XF-93 filter set) at 20x magnification. The images were acquired using the autofocus feature of the ArrayScan instrument, which entails the following steps. First, the camera focuses on channel 1 (Hoechst 33342), where nuclei are identified. Second, a Z offset of 1 um is used for capturing mitochondria (MitoTracker Red). […]

| SMILES | outcome | AC50 |
| --- | --- | --- |
| CCCC1COC(Cn2cncn2)(c2ccc(Cl)cc2Cl)O1 (stereo not given) | inactive | – |
| CCc1nn(C)c(C(=O)NCc2ccc(C(C)(C)C)cc2)c1Cl | – | 19.8 µM (active) |
| CCCCNC(=O)OCC#CI | inactive | 14.7 µM (active) |
| CC1COC(Cn2cncn2)(c2ccc(Oc3ccc(Cl)cc3)cc2Cl)O1 (stereo not given) | inactive | – |
| O=C(Nc1ccccc1)Nc1ccnc(Cl)c1 | – | 84.5 µM (active) |
| CCOP(=S)(OCC)SCn1c(=O)oc2cc(Cl)ccc21 | inactive | – |
| CCCCC(CC)COC(=O)c1ccccc1C(=O)OCC(CC)CCCC (stereo not given) | inactive | – |
| COc1ccc(C(c2ccc(OC)cc2)C(Cl)(Cl)Cl)cc1 | – | 69.8 µM (active) |
| CCOC(=O)C(Cl)Cc1cc(-n2nc(C)n(C(F)F)c2=O)c(F)cc1Cl (stereo not given) | inactive | – |
| COP(N)(=O)SC (stereo not given) | inactive | – |
| CNC(=S)S | – | 74.4 µM (active) |
| CCCCNC(=O)n1c(NC(=O)OC)nc2ccccc21 | inactive | – |
| N#Cc1cc(Br)c(O)c(Br)c1 | inactive | – |
| CCCN(CCC)c1c([N+](=O)[O-])cc(S(N)(=O)=O)cc1[N+](=O)[O-] | inactive | 109 µM (active) |
| CCNc1nc(Cl)nc(NCC)n1 | inactive | – |
| CCCCOC(=O)c1ccccc1C(=O)OCCCC | inactive | – |
| CCON=C(CC)C1=C(O)CC(c2c(C)cc(C)cc2C)CC1=O (stereo not given) | inactive | – |
| Oc1ccccc1-c1ccccc1 | inactive | – |
| CC(C)(C)c1ccc(CSc2cnn(C(C)(C)C)c(=O)c2Cl)cc1 | inactive | – |

| SMILES | outcome | AC50 |
| --- | --- | --- |
| CC1=C(C(=O)Nc2ccccc2)SCCO1 | inactive | – |
| N#CC(CCc1ccc(Cl)cc1)(Cn1cncn1)c1ccccc1 (stereo not given) | – | 104 µM (active) |
| CCOc1cc(Oc2ccc(C(F)(F)F)cc2Cl)ccc1[N+](=O)[O-] | inactive | – |
| CNC(=O)ON=CC(C)(C)SC | inactive | – |
| COC(=O)N(OC)c1ccccc1COc1ccn(-c2ccc(Cl)cc2)n1 | – | 6.07 µM (active) |
| CCNc1nc(Cl)nc(NC(C)C)n1 | inactive | – |
| CC(Oc1ccc(Cl)cc1Cl)C(=O)O (stereo not given) | inactive | – |
| CN(C)C(=S)SSC(=S)N(C)C | – | 17.6 µM (active) |
| COC(=O)c1ccccc1C(=O)OC | inactive | – |
| O=C(O)c1nc(Cl)ccc1Cl | inactive | – |
| C=CC1(C)OC(=O)N(c2cc(Cl)cc(Cl)c2)C1=O (stereo not given) | inactive | – |
| COP(=S)(OC)Oc1nc(Cl)c(Cl)cc1Cl | inactive | – |
| O=C(O)COc1nc(Cl)c(Cl)cc1Cl | inactive | – |
| CCOC(=O)CC(SP(=S)(OC)OC)C(=O)OCC (stereo not given) | inactive | – |
| CO/C=C(/C(=O)OC)c1ccccc1Oc1cc(Oc2ccccc2C#N)ncn1 | inactive | – |
| Cc1c(F)c(F)c(COC(=O)C2C(/C=C(\Cl)C(F)(F)F)C2(C)C)c(F)c1F (stereo not given) | inactive | – |
| COc1cnc(OC)n2nc(NS(=O)(=O)c3c(OCC(F)F)cccc3C(F)(F)F)nc12 | inactive | – |
| C=CCC1=C(C)C(OC(=O)C2C(C=C(C)C)C2(C)C)CC1=O (stereo not given) | inactive | 30.6 µM (active) and 29.7 µM (active) |
